Measured values as given in the supplement of paper PMC10338343.
± gives the standard deviation.

test system: MILI (PIWIL2) piRISC loaded with L1MC piRNA (26 nt); test: pre-steady-state target cleavage rate (min^-1); guide: L1MC piRNA 5'p-UAACUAAAUACUAUGCAAGCUGUAGG; MIWI and MILI are mouse PIWI proteins and EfPiwi is from a freshwater sponge; tags in brackets are library labels; higher = faster piRNA-guided slicing of the target; details: auxiliary factor: 500 nM mouse GTSF1
Procedure: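 Cleave-'n-Seq: a library of target RNAs (target site embedded in constant flanks, ACAGCATTCCGCGTTAGTGATATCCG... 5' flank; DNA-blocked outside the site) at 0.1 nM was incubated with 1 nM active mouse MILI or MIWI piRISC (synthetic 5'-monophosphorylated piRNA guide) with or without 500 nM mouse GTSF1 at 33 °C for 1 min to 16 h. Uncleaved targets were sequenced and normalised to non-target controls, and the pooled three trials were fitted to a burst-and-steady-state model to give the pre-steady-state cleavage rate (min^-1; k3 is constrained to at most 1e-4). Sequence is the target site only; target names encode pairing extent (gX:gY) and contiguous / 1-mismatch / 2-mismatch / bulge geometry. Fits with R² ≤ 0 are excluded.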

Sequence	pre-steady-state target cleavage rate
UCCUGGUACAGCUUGCAUACUAUUUUGUUA	0.0288 ± 0.011
UCCUGGAUGUCCUUGCUUAGUAUUUACUUA	0.0556 ± 0.015
UCCUGGAUGUCGUUGCAUAGUAUUUUCUUA	0.00558 ± 0.0035
UCCUCCUACACGAUGCAUAGUAUUUAGAAA	0.102 ± 0.021
UCCUGGAUGAGCUUGCAAAGUAAUUAGUUA	0.0348 ± 0.0091
UCCUCCUACAGCUUGCCUAGUAUUUAGUUA	0.253 ± 0.022
UCCUGGUACAGCUUGCAUAGUAUUUUCUAA	0.0489 ± 0.017
UCCUGGUACAGCUUGCAUAGUAUUUAGUUUA	0.375 ± 0.028
UCCUGGUACAGCUUGCAUAGUAAAUAGUUA	0.238 ± 0.038
UCCUGGAUCAGCUUGCAUACUAUUUUGUUA	0.0178 ± 0.0061
UCCUGCUACAGGUUGCUUAGUAUUUAGUUA	0.227 ± 0.012
UCCUGGAUGUCGUUGCAAAGUAUAUAGUUA	0.0166 ± 0.0054
UCCUGCUACAGCGUGCAUAGUAUUUAGUUA	0.296 ± 0.02
UCCUGGAUGAGCUUGCAUUGUAUAUAGUUA	0.0992 ± 0.012
UCCUCCUACAGCUAGCAAAGUAUUUAGUUA	0.138 ± 0.014
UCCUGGAACAGCUUGCAUCGUAUUUAGUUA	0.0882 ± 0.013
UCCUGGAUGUGCUUGCAUAGUAUUUAGUA	0.111 ± 0.019
UCCUCGUACUGCUUGCAUAGUAUUUAGUUA	0.264 ± 0.0097
UCCUGGAUGACCUUGCAUAGUAUUUUGUUA	0.0852 ± 0.023
UCCUGGAUGAGCUUGCAUAGUAUUUAUGUUA	0.102 ± 0.021
UCCUGGAACAGCUUGCUAAGUAUUUAGUUA	0.129 ± 0.015
UCCUGCUACAGCCUGCAUAGUAUUUAGUUA	0.279 ± 0.025
UCCUCCUUCAGCUUGCAUAGUAUUUAGAAA	0.119 ± 0.021
UCCUGCUACAGCUUGCAAAGUAAUUAGUUA	0.124 ± 0.018

same assay, conditions: auxiliary factor: none (no GTSF1)

Sequence	pre-steady-state target cleavage rate
UCCUGGAUGUCGAACGAUAGUUAUUUAGUUA	< 0.0001
UCCUCCUACAGCUUGCCUAGUAUUUAGUUA	0.00736 ± 0.002
UCCUGGUACAGCUUGCAUAGUAUUUUCUAA	0.00383 ± 0.0034
UCCUGGUACAGCUUGCAUAGUAUUUAGUUUA	0.0152 ± 0.005
UCCUGCUACAGGUUGCUUAGUAUUUAGUUA	0.0118 ± 0.0038
UCCUGGAUGUCGUUGCAAAGUAUAUAGUUA	0.00471 ± 0.0027
UCCUGCUACAGCGUGCAUAGUAUUUAGUUA	0.00602 ± 0.0024
UCCUGGAUGAGCUUGCAUUGUAUAUAGUUA	0.00388 ± 0.0029
UCCUCCUACAGCUAGCAAAGUAUUUAGUUA	0.00428 ± 0.0022
UCCUGGAACAGCUUGCAUCGUAUUUAGUUA	0.00682 ± 0.0024
UCCUGGAUGUGCUUGCAUAGUAUUUAGUA	0.00483 ± 0.0024
UCCUCGUACUGCUUGCAUAGUAUUUAGUUA	0.00745 ± 0.0024
UCCUGGAUGAGCUUGCAUAGUAUUUAUGUUA	0.00381 ± 0.0034
UCCUGGAACAGCUUGCUAAGUAUUUAGUUA	0.00361 ± 0.0028
UCCUGCUACAGCCUGCAUAGUAUUUAGUUA	0.00704 ± 0.0031
UCCUGCUACAGCUUGCAAAGUAAUUAGUUA	0.00266 ± 0.0025
